Compound activity as filed in PubChem.
L3MBTL1 inh-1 – qHTS Assay for the Inhibitors of L3MBTL1; Lethal(3)malignant brain tumor-like protein 1 (Homo sapiens), Q9Y468; Potency, µM (doses to about 57.1 µM), for inactives: at the top dose activity, negative = inhibition, most hits filed as inhibitors; 230,000 compounds, 0.66% hits; AlphaScreen L3MBTL1–H3K9me1 peptide binding; also: potency is read from the fitted curve at half-maximal effect; % is scaled to controls: 0 for no effect and ±100 for the full control effect; nearly all actives have a fitted effect of over 60% in size
Target sequence (Q9Y468 whole entry, looked up): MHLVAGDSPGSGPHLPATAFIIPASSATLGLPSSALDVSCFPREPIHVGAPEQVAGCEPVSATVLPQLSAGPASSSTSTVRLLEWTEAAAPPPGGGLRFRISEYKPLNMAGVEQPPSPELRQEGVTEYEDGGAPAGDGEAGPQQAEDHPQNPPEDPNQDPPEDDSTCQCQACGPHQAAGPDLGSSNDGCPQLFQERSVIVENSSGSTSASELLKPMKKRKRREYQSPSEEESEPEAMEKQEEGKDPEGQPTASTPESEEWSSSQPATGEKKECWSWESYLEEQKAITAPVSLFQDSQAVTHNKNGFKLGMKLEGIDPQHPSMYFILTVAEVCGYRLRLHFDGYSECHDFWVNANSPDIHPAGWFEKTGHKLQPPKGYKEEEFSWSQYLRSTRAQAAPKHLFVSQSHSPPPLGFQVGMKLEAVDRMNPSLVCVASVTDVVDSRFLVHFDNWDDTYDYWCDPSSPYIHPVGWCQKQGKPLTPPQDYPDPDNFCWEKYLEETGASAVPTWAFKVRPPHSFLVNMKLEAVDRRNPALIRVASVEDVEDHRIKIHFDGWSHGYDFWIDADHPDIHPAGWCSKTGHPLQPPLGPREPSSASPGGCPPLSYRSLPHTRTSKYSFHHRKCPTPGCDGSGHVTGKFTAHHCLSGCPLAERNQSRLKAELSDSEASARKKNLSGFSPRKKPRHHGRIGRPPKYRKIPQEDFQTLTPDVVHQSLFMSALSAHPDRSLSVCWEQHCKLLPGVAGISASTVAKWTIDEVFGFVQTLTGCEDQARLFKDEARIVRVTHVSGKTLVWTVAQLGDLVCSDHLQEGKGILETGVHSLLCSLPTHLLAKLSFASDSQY
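Displacement of a biotinylated histone H3(1-15) peptide monomethylated at Lys9 (75 nM) from L3MBTL1 (50 nM) was measured by AlphaScreen after a 30 min room-temperature compound incubation; cefsulodin titration served as intraplate control.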
MBNL1 CUG block – qHTS Assay for Inhibitors of MBNL1-poly(CUG) RNA binding; Muscleblind-like protein 1 (Homo sapiens), Q9NR56; TR-FRET MBNL1-His/biotin-(CUG)12 binding, 665/545 ratio; Potency, µM (doses to about 57.5 µM), for inactives: at the top dose activity change, negative = inhibition, most hits filed as inhibitors; 280,000 compounds, 0.036% hits; active = well fitted inhibition curve with a large enough effect in the signal ratio, with a control signal flat, not every such curve was filed as active; inconclusive = small, poorly fitted or top-dose-only effect, or effect the other way, or a change in a side signal; inactive = no such curve, though single readings can be large or run the other way; the % refers to the signal ratio; also: potency is read from the fitted curve at half-maximal effect; % is scaled to controls: 0 for no effect and ±100 for the full control effect
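TR-FRET between His-tagged MBNL1 and biotin-(CUG)12 RNA, detected with Tb anti-His antibody (0.055 ng/ul) and streptavidin-XL665 (5 nM), 60 min at room temperature. Compounds titrated 92 nM to 58 uM; 665/545 nm ratio normalized to buffer and complex controls.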
CtBP-E1A inh – qHTS Assay for Inhibitors of the CtBP/E1A Interaction. AlphaScreen GST-E1A/His-CtBP binding, 1536-well; hits give low values. 340,000 compounds, 0.49% hits. activity change, % (no concentration beside the values); in the data active = activity change below about -65%; inconclusive = mostly about -30% to -63%; also: % is scaled to controls: 0 for no effect and ±100 for the full control effect
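Protein mix (5X: 125 nM each GST-E1A, His-CtBP) was incubated with pinned compound 2 h at 37 deg C in dark, in 50 mM Tris pH 8.0 buffer with 300 mM NaCl. Glutathione donor and nickel acceptor beads followed; AlphaScreen signal read after 1 h.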
Eya2 inh – qHTS Assay for Inhibitors of the Phosphatase Activity of Eya2. Protein phosphatase EYA2 (Homo sapiens), O00167. recombinant Eya2, OMFP fluorescence dephosphorylation (OMFP is methylfluorescein phosphate). Potency, µM (titrated, usually from 76.9 µM), without a hit: at the highest dose activity, negative = inhibition, most hits filed as inhibitors. 330,000 compounds, 0.006% hits. AID 488837, 2010; also: potency is read from the fitted curve at half-maximal effect; % is scaled to controls: 0 for no effect and ±100 for the full control effect
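Eya2 protein (added as 0.2 uM solution) was preincubated with compound for 10 min at ambient temperature in 50 mM HEPES pH 7.5, 50 mM NaCl, 5 uM MgCl2, 0.05% BSA, 1 mM DTT. OMFP (added at 50 uM) then reacted 10 min; fluorescence read at 485/525 nm.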
Six1-Eya2 blk – qHTS Assay for Inhibitors of the Six1/Eya2 Interaction | AlphaScreen GST-Six1/His-Eya2 binding, biochemical; hits give low values | activity change, % (no concentration beside the values) | 360,000 compounds, 0.56% hits | AID 651725, 2012; in the data active = activity change below about -65%; inconclusive = mostly about -30% to -63%; also: % is scaled to controls: 0 for no effect and ±100 for the full control effect
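AlphaScreen luminescence read after one hour at 37 °C in darkness. Pin-transferred compounds met GST-Six1 and His-Eya2 protein (5X stock 250 nM/500 nM) plus glutathione donor and Ni-chelate acceptor beads (5X, 50 ug/mL).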
CBFb RUNX1 block – qHTS Assay for Compounds Blocking the Interaction Between CBF-beta and RUNX1 for the Treatment of Acute Myeloid Leukemia; Runt-related transcription factor 1 (Homo sapiens) + Core-binding factor subunit beta …; AlphaScreen CBFb-His/RUNX1-biotin binding, biochemical; Potency, µM (doses to about 59.8 µM), for inactives: top-dose activity, negative = inhibition, usual class: inhibitors; 230,000 tested, under 10 active; also: % of control where 0% means no effect
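Compounds were screened at multiple concentrations against a preformed CBF-beta(His)/RUNX1(biotin) complex (30 nM of each) for 15 min at room temperature, followed by 90 min with nickel and streptavidin beads and AlphaScreen reading.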
MBNL1-CUG FRET – qHTS Assay for Inhibitors of MBNL1-poly(CUG) RNA binding: Initial hit validation from the primary screen | shares compounds with MBNL1 CUG block | TR-FRET MBNL1-His / biotin-(CUG)12 binding, 60 min | Potency, µM (titrated, usually from 57.6 µM), for inactives: at the highest dose activity change, negative = inhibition, hits mostly inhibitors | 140 compounds, 50% hits | AID 493199, 2011
MBNL1 AlphaScrn – qHTS Assay for Inhibitors of MBNL1-poly(CUG) RNA binding: Initial hit validation in AlphaScreen assay for MBNL1-(CUG)12 binding | shares compounds with MBNL1 CUG block | AlphaScreen MBNL1-His / biotin-(CUG)12 binding | Potency, µM (titrated, usually from 57.7 µM), for inactives: at the highest dose activity, negative = inhibition, most hits filed as inhibitors | 140 compounds, 30% hits | AID 493205, 2011
L3MBTL1 inh-2 – qHTS Assay for the Inhibitors of L3MBTL1: Hit Validation. L3MBTL1 methyl-lysine binding inhibition, biochemical qHTS. AID 540279, 2011. Potency, µM, most hits filed as inhibitors. shares compounds with L3MBTL1 inh-1. 500 compounds, 91% hits; also: potency is read from the fitted curve at half-maximal effect; nearly all actives have a fitted effect of over 70% in size
L3MBTL1 ctr – qHTS Assay for the Inhibitors of L3MBTL1: Hit Validationin AlphaScreen Counterscreen | shares compounds with L3MBTL1 inh-1 | 500 tested, under 10 active | AlphaScreen counterscreen, signal inhibition | Potency, µM (series often up to 57.1 µM), for the others: at the top dose activity change, negative = inhibition, most hits filed as inhibitors | AID 602224, 2012; also: potency is read from the fitted curve at half-maximal effect; 0% is about no effect
Numbers without * were called inactive; ? = inconclusive; . = no result given; [ ] = remark or other dose. This is a sample that favours compounds with a hit; in the whole collection about 0.89% have one here. Unless noted, calls follow the shape of the dose curve; as a rule, active = well fitted curve in the direction sought with a large enough effect; inconclusive = small, poorly fitted or top-dose-only effect, or another doubt; inactive = no such curve, though single readings can be large; an effect the other way counts as inactive or inconclusive.

SMILES	L3MBTL1 inh-1	MBNL1 CUG block	CtBP-E1A inh	Eya2 inh	Six1-Eya2 blk	CBFb RUNX1 block	others
O=c1c2ccccc2nc(/C=C/c2cccnc2)n1Cc1ccccc1	6.31µM*	?	1.0	-8.4%	-71.0*	2.8%
O=[N+]([O-])c1cccc(C2N3CCCN23)c1 (stereo unspecified)	8.8%[11.4 µM]	?	.	-10.1%	5.0	3.9%
CCCCn1c(NC(=O)c2ccc(Br)o2)c(C(=O)OCC)c2nc3ccccc3nc21	-24.2%	-8.3%[11.5 µM]	-12.8	6.7%	17.1	14.0%
CCCC[N+]12C3CC(C(CC)[C@H]1O)[C@@H]1C(O)C4(C[C@@H]12)c1ccccc1N(C)C34 (stereo partly specified)	.	.	.	.	.	24.1%
Cn1ncnc2c(=O)n(C)c(=O)nc1-2	-19.2%	?	?	20µM*	-2.7	?
CC(O)C(C)OC(=O)[C@@H]1C[C@@H]2c3cccc4c3c(cn4C(C)C)C[C@H]2N(C)C1 (stereo partly specified)	.	.	.	.	.	?	MBNL1-CUG FRET=?;MBNL1 AlphaScrn=-44.4%
Cc1ccccc1N1C(=O)/C(=C/c2ccco2)C(=O)NC1=S	.	7.1%	.	7.8%	.	.
CC(C)C1C(=O)O[C@@H]2CCN3CC=C(COC(=O)[C@](C)(O)[C@]1(C)O)[C@H]23 (stereo partly specified)	.	.	.	.	.	1.5%
O=C(O)c1ccc2c(c1)C1C(Cl)C(Sc3ccccc3[N+](=O)[O-])CC1C(c1cccc([N+](=O)[O-])c1)N2 (stereo unspecified)	22.4µM*	?	.	-3.1%	-20.8	?
N#CC(C#N)=Cc1ccc(O)c(O)c1	22.4µM*	.	5.2	18.2%	-3.6	-25.0%
Cc1cc(C=C2C(=O)NC(=S)NC2=O)c(C)n1-c1ccc2c(c1)OCO2	22.4µM*	-5.0%	-18.0	-33.4%	0.8	1.2%	L3MBTL1 inh-2=21.2*;L3MBTL1 ctr=-11.5%
C=CCN1C(=O)NC(=O)/C(=C/c2ccoc2)C1=O	22.4µM*	?	15.1	22.1%	-4.1	-0.5%	L3MBTL1 inh-2=16.8*;L3MBTL1 ctr=-0.7%
CCCN(CCC)[C@@H]1CCc2c(OC)cccc2[C@@H]1C	.	.	.	.	.	24.9%
CCOc1ccccc1OCCCCN1CCCC1	28.2µM*	-9.5%	4.8	-12.3%	-2.2	-8.2%	L3MBTL1 inh-2=?;L3MBTL1 ctr=?
OC[C@@H]1[C@@H](O)[C@H](O)[C@H]2[C@@H](O)CCN21	.	.	.	.	.	24.5%
COC(=O)C1=CO[C@@H](C)[C@@H]2CN3CC[C@]4(C(=O)Nc5c4ccc(OC)c5OC)[C@H]3C[C@H]12	.	.	.	.	.	-8.1%
COc1ccc(-c2cc(=Nc3cccc(C(=O)O)c3)c3cc(C)ccc3o2)cc1	.	12.8%	1.6	1.9%	-1.6	-8.8%
